This passage reports growth results from PubChem BioAssay (NCI).

The panel holds about 83,000 compounds, 20% with a hit somewhere; the sample as a whole holds those more often.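 Assay: single dose, 48 h. Readout: percent growth (0 = no net growth; negative = cell death). Active: <10.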 A number with no mark means an inactive call. Activity calls are given as the source filed them.

Some test systems named below: NCI-H23 lung; NCI-H226 lung; HOP-62 NSCLC; NCI-H460 lung; HOP-92 NSCLC; NCI-H522 lung; A549/ATCC NSCLC; 786-0 renal; COLO 205 colon.
Holding throughout (assay): NCI-60 one-dose screen, 48 h (100 = growth as untreated, 0 = no growth, -100 = all killed)
Common to all, as to conditions: 10 µM

Regarding `O=S(=O)(Oc1ccc(-c2ccc3sccc3c2)cc1)c1ccccc1`, the growth was 89% with NCI-H23 lung; 92.5% in the assay on NCI-H226 lung; 113% with HOP-62 NSCLC; 103% with NCI-H460 lung; 111% in the assay on HOP-92 NSCLC; 87.3% in the assay with NCI-H522 lung. Also, the growth in the assay with A549/ATCC NSCLC was 100%; in the assay with 786-0 renal it was 100%; in the assay with COLO 205 colon, 109%.
With `COc1ccc(-c2n[nH]nc2-c2cc(OC)c3c(c2OC)OCO3)cc1`, the growth in the assay with NCI-H23 lung is 45.6%; with NCI-H226 lung, 75%; with HOP-62 NSCLC it was 36.1%; with NCI-H460 lung it was 11.4%; with HOP-92 NSCLC, 8.78% (active); in the assay with NCI-H522 lung, -12.8% (active). Further, the results for the growth in the assay on A549/ATCC NSCLC, in the assay on 786-0 renal and in the assay with COLO 205 colon were 33.3%, 65.6% and 12.9%, respectively.
Turning to `Nc1cc(Br)c(-c2nn3c(CCC(=O)c4nc5ccccc5[nH]4)nnc3s2)c(Br)c1`, the growth with NCI-H23 lung was 87.3%; in the assay with NCI-H226 lung, 83.6%; in the assay on HOP-62 NSCLC, 103%; in the assay on NCI-H460 lung, 102%; with HOP-92 NSCLC it was 72.8%; with NCI-H522 lung, 97.4%. Besides, the growth in the assay with A549/ATCC NSCLC was 101%; with 786-0 renal, 99.8%; in the assay on COLO 205 colon, 107%.
As to `CS(=O)(=O)c1nccc(-c2c(-c3cccc(OCc4ccccc4)c3)nc3sccn23)n1`, the growth in the assay on NCI-H23 lung is 53.6%; in the assay with NCI-H226 lung, 50.8%; in the assay with HOP-62 NSCLC, 92.9%; in the assay with NCI-H460 lung, 103%; in the assay on HOP-92 NSCLC, 51.8%; in the assay on NCI-H522 lung it was 5.91% (active). For the same molecule, the growth was 106% with A549/ATCC NSCLC, 86.3% with 786-0 renal and 88.4% in the assay with COLO 205 colon.
`CC[C@@H](C(=O)[C@@H](C)[C@@H](O)[C@H](C)[C@@H]1O[C@@H]([C@@H](CC)C(=O)N(CC)CC)CC[C@@H]1C)C1O[C@]2(C=CC(=O)[C@]3(CC[C@@](C)([C@H]4CC[C@](O)(CC)[C@H](C)O4)O3)O2)[C@H](C)C[C@@H]1C` (stereo partly drawn): the growth was 20% with NCI-H23 lung; 13.4% in the assay with NCI-H226 lung; 31.7% in the assay on HOP-62 NSCLC; 18.5% with NCI-H460 lung; -17.2% (active) with HOP-92 NSCLC; 8.58% (active) with NCI-H522 lung. Besides, the growth in the assay with A549/ATCC NSCLC was 28.3%; in the assay on 786-0 renal it was 34.6%; in the assay with COLO 205 colon, 12.2%.
For the molecule `CCOC(=O)Cn1c(=O)c2sc3ncccc3c2n2nnc(-c3ccccc3)c12`, the growth was 100% with NCI-H23 lung; 103% in the assay on NCI-H226 lung; 95.4% with HOP-62 NSCLC; 125% with NCI-H460 lung; 71% in the assay on HOP-92 NSCLC; 92.2% in the assay on NCI-H522 lung. Moreover, the growth with A549/ATCC NSCLC is 107%; in the assay on 786-0 renal it was 99.9%; with COLO 205 colon, 104%.
Consider `COc1cc(-c2nn(-c3cccc(NC(=O)CCNc4ccc(N5CCOCC5)cc4)c3)cc2-c2ccncc2)ccc1Cl`, for which the growth with NCI-H23 lung is 13.2%; with NCI-H226 lung it was 25.9%; with HOP-62 NSCLC, 27.1%; in the assay with NCI-H460 lung it was 4.77% (active); in the assay on HOP-92 NSCLC it was -6.34% (active); with NCI-H522 lung, 11.9%. Also, the growth with A549/ATCC NSCLC is 17.5%; with 786-0 renal, 19.1%; in the assay on COLO 205 colon it was 1.38% (active).
Turning to `CCC(C)[C@H](NC(C)=O)C(=O)N[C@@H](CCCNC(=N)N)C(=O)N[C@@H](CCCCN)C(=O)N[C@@H](CC1CCC(O)CC1)C(=O)NC(C(=O)N[C@@H](CCSC)C(=O)N[C@@H](CCCNC(=N)N)C(=O)N[C@@]1(C)CCC/C=C\CCC[C@@](C)(C(=O)NC(C(=O)N[C@@H](CCC(=O)O)C(=O)N[C@@H](CC(C)C)C(=O)N[C@H](C(=O)N[C@@H](CCC(=O)O)C(N)=O)C(C)C)[C@@H](C)O)NC(=O)[C@H](CCC(N)=O)NC(=O)[C@H](CC(C)C)NC(=O)[C@H](CC(C)C)NC1=O)[C@@H](C)O` (stereo partly drawn), the growth is 106% in the assay with NCI-H23 lung; 108% in the assay with NCI-H226 lung; 108% in the assay with HOP-62 NSCLC; 103% with NCI-H460 lung; 103% with HOP-92 NSCLC; 102% in the assay on NCI-H522 lung. Moreover, the values for the growth with A549/ATCC NSCLC, in the assay on 786-0 renal and with COLO 205 colon were 96.3%, 98.7% and 89.9%, respectively.
With `O=C(O)c1cn(C2CC2)c2cc(N3CCN(C(=O)c4cc(-c5ccc(Cl)cc5)nc5ccccc45)CC3)c(F)cc2c1=O`, the growth in the assay on NCI-H23 lung was 82.2%; with NCI-H226 lung it was 92.3%; in the assay with HOP-62 NSCLC, 82.1%; in the assay on NCI-H460 lung, 96.1%; with HOP-92 NSCLC it was 90.1%; in the assay with NCI-H522 lung it was 86.4%. Moreover, the growth in the assay with A549/ATCC NSCLC was 94.4%; in the assay with 786-0 renal, 88.3%; in the assay with COLO 205 colon it was 110%.
On to `NS(=O)(=O)c1ccc(Br)cc1`, for which the growth with NCI-H23 lung is 96%; in the assay with NCI-H226 lung it was 110%; in the assay on HOP-62 NSCLC, 82.1%; in the assay with NCI-H460 lung, 108%; in the assay with HOP-92 NSCLC it was 94%; in the assay with NCI-H522 lung, 86.2%. The growth with A549/ATCC NSCLC is 81.8%; in the assay with 786-0 renal, 89%; in the assay with COLO 205 colon, 98.5%.
With `Clc1nc2ccc(Br)cc2cc1-c1nc2ccccc2[nH]1`, the growth with NCI-H23 lung is 90.6%; with NCI-H226 lung, 98.5%; with HOP-62 NSCLC, 81.3%; in the assay on NCI-H460 lung, 73.2%; with HOP-92 NSCLC, 71.3%; in the assay with NCI-H522 lung, 53.1%. Also, the results for the growth in the assay with A549/ATCC NSCLC, with 786-0 renal and in the assay with COLO 205 colon were 17.2%, 91% and 107%, respectively.
For the molecule `CCN(CCCNc1cc2c(c(N)c1S(=O)(=O)O)C(=O)c1ccccc1C2=O)c1ccccc1`, the growth with NCI-H23 lung is 89.3%; in the assay on NCI-H226 lung it was 84.4%; in the assay with HOP-62 NSCLC it was 92.1%; in the assay with NCI-H460 lung, 102%; with HOP-92 NSCLC, 112%; with NCI-H522 lung, 96.3%. The values for the growth with A549/ATCC NSCLC, in the assay with 786-0 renal and with COLO 205 colon were 104%, 96.3% and 109%, respectively.
`CN(C)c1ccc(/C=N/NC(=O)c2ccccc2Nc2cccc(C(F)(F)F)c2)cc1`: the growth in the assay with NCI-H23 lung was 91.2%; with NCI-H226 lung, 101%; with HOP-62 NSCLC, 79.6%; with NCI-H460 lung, 96.3%; in the assay on HOP-92 NSCLC, 73%; with NCI-H522 lung, 83.2%. Moreover, the figures for the growth with 786-0 renal and in the assay on COLO 205 colon were 90.1% and 111%, respectively.
As to `CC(C)(O)CCl`, the growth is 109% in the assay with NCI-H23 lung; 96.7% in the assay with NCI-H226 lung; 107% in the assay with HOP-62 NSCLC; 102% in the assay on NCI-H460 lung; 114% in the assay on HOP-92 NSCLC; 114% in the assay with 786-0 renal. Further, the growth in the assay on COLO 205 colon is 126%.
